Hits are enriched below; roughly 19% of the tested compounds scored in any of these assays.
HT1080NT lethal: kills 2HG-producing HT-1080-NT fibrosarcoma cells; HT-1080-NT fibrosarcoma viability, CellTiter-Glo ATP luminescence, 48 h; Potency, µM (top dose mostly 46.1 µM), for inactives: at the top dose activity, negative = less viability, hits mostly cytotoxic; actives 1.6% (n = 360,000); AID 686970;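 also: NT is the 2HG producing partner of a matched IDH1 knockdown line; potency is read from the fitted curve at half-maximal effect; 0% = DMSO-treated cells and -100% = media-only wells without cells; nearly all actives have a fitted effect of over 55% in size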
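Toxicity toward the 2HG-producing NT line was scored as %Activity, normalised to DMSO and no-cell wells, from CellTiter-Glo luminescence after 48 hours' treatment.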
DT40 TDP1 CPT: DT40-hTDP1 cell growth loss with CPT; chicken DT40 Tdp1-/-;hTDP1 cells + 20 nM CPT, ATP luminescence, 48 h; Potency, µM (highest dose often 46.2 µM), without a hit: at the highest dose activity change, negative = growth inhibition, most hits filed as inhibitors; actives 12% (n = 420,000); AID 686979; also: potency is read from the fitted curve at half-maximal effect; nearly all actives have a fitted effect of over 55% in size
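Cell growth measured by CellTiter-Glo luminescence after a minimum 48 h, 37 C compound exposure with 20 nM CPT in Tdp1-knockout DT40 cells stably expressing hTDP1, seeded 400/well; qHTS titration format.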
IL-1B inflam inh: inflammasome signaling inhibition, IL-1 beta readout; THP-1 LPS/ATP IL-1B secretion, AlphaLISA, 16 h; hits give low values; activity change, % at 57.5 µM; actives 4.7% (n = 360,000); AID 743279; in the data active = activity change below about -50%; inconclusive = mostly about -30% to -49%
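THP-1 cells pretreated 1 hr with compounds (up to 57.5 uM final), then stimulated with LPS (250 ng/mL final) plus ATP (1.25 mM final); secreted IL-1B measured by AlphaLISA after 16 hr, decreased signal indicating inhibition.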
DT40 TDP1 no CPT: qHTS for Inhibitors of human tyrosyl-DNA phosphodiesterase 1 (TDP1): qHTS in cells in absence of CPT; DT40 Tdp1-/- hTDP1 cells, no CPT, ATP luminescence, 48 h; Potency, µM (titrated, usually from 46.2 µM), for the others: at the highest dose activity change, negative = growth inhibition, hits mostly inhibitors; actives 15% (n = 420,000); also: potency is read from the fitted curve at half-maximal effect; nearly all actives have a fitted effect of over 55% in size
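Camptothecin absent (DMSO only). Human TDP1-complemented DT40 knockout cells, 400 cells/well, 37 °C for minimum 48 hr; ATP measured via CellTiter-Glo, 30 min dark incubation, luminescence.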
HT1080 IDH1KD tx: HT-1080 IDH1 knockdown cell toxicity (counter line); Potency, µM (top dose mostly 46.1 µM), for inactives: at the highest dose activity, negative = toxicity, actives largely listed as cytotoxic; actives 2% (n = 360,000); HT-1080 IDH1 knockdown viability, ATP luminescence, 48 h;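 also: potency is read from the fitted curve at half-maximal effect; 0% = DMSO wells and -100% = cell-free medium wells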
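Luminescent ATP read-out (CellTiter-Glo, 10 min at room temperature) after 48 h compound exposure at 37 °C gave viability of IDH1-knockdown HT-1080 cells. Activity was normalised to DMSO and cell-free wells, then fitted as concentration-response curves.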
* marks the source's active call; other numbers are inactive results; i = inactive; ? = inconclusive; nt = not tested or not shown. Unless noted, calls follow the shape of the dose curve; as a rule, active = well fitted curve in the direction sought with a large enough effect; inconclusive = small, poorly fitted or top-dose-only effect, or another doubt; inactive = no such curve, though single readings can be large; an effect the other way counts as inactive or inconclusive. Unless noted, % is scaled to controls: 0 for no effect and ±100 for the full control effect.

SMILES | HT1080NT lethal | DT40 TDP1 CPT | IL-1B inflam inh | DT40 TDP1 no CPT | HT1080 IDH1KD tx
O=C(COC(=O)c1cccc(S(=O)(=O)NCc2ccccc2)c1)c1ccccc1 | 5% | -4% | 11 | -27% | 1%
COc1cc(/C=N/N2CCN(C3c4ccccc4-c4ccccc43)CC2)ccc1O | ? | 26µM* | 0 | 23µM* | ?
O=C(CSc1n[nH]c(-c2ccccc2Cl)n1)NCCc1ccccc1 | nt | 9.2µM* | nt | 21µM* | nt
Cc1ccc(C)c(S(=O)(=O)N2CCCOC2CNC(=O)C(=O)NCCc2ccco2)c1 (configuration not stated) | 1% | -7% | i | -16% | -13%
CCOc1ccc(N(CC)S(=O)(=O)N2CCCC(C(=O)Nc3cc(Cl)ccc3OC)C2)cc1 (configuration not stated) | nt | ? | nt | 18µM* | nt
Cc1ccc(-c2cc(-c3ccc(C)cc3O)[nH]n2)cc1 | -4% | 5% | 14 | ? | 3%
CCN(CC)CCNC(=O)c1nn(-c2ccc(Cl)cc2)c2c1CCc1cc(OC)ccc1-2 | -6% | ? | -103* | 21µM* | ?
COc1ccc(Nc2nnc(-c3ccc(C)cc3)c3ccccc23)cc1C(=O)N1CCCCC1 | ? | ? | -74* | ? | ?
CC1CCc2c(sc(NC(=O)c3cc(-c4ccc(Br)cc4)on3)c2C(N)=O)C1 (configuration not stated) | nt | -28% | nt | -13% | nt
COc1ccc(NC(=O)C2CCC(=O)N2C(=O)OCc2ccccc2)cc1 (configuration not stated) | 25% | 9% | 17 | 1% | 7%
O=C(Cn1cc2c(n1)CCCCC2)NCc1ccccn1 | 1% | -5% | -1 | -7% | 7%
COc1ccc(NC(=O)c2cc(-c3cc(C)cc(F)c3)n[nH]2)cc1OC | -16% | 26µM* | ? | ? | ?
Cc1ccc(-c2noc(CCC(=O)N3CCN(c4cc(C)ccc4C)CC3)n2)cc1 | 5% | -15% | 0 | -19% | 2%
CC1CCCC(C)N1/N=C/c1ccccc1Br (configuration not stated) | 13% | ? | 8 | ? | 6%
Cc1ccc2nc(C3CCCCC3)c(Cc3ccsc3)n2c1 | -30% | 13µM* | -11 | 9.2µM* | ?
CC(C)c1ccc(N(CC(=O)NCCSC(C)(C)C)S(C)(=O)=O)cc1 | -2% | ? | -6 | -15% | 2%
NC(=O)c1nc(-c2cccs2)nc2c1[nH]c(=O)n2-c1ccc(F)cc1 | -3% | -9% | 24 | ? | 0%
Cc1cccc(Oc2cc([N+](=O)[O-])cc3c2C(=O)Nc2ccccc2O3)c1 | -3% | ? | 0 | 13µM* | -23%
COc1ccc(OCCSc2nc(N)cc(N)n2)cc1 | -12% | -4% | 0 | ? | -21%
O=C(NCc1nc2ccccc2[nH]1)C1=C[C@@H](C2CCCCC2)C[C@@H](OCCCCO)O1 | 0% | 21µM* | -5 | 15µM* | 8%
CCCCOC(=O)C1=C(C)NC(=O)NC1c1cccc([N+](=O)[O-])c1 (configuration not stated) | -1% | ? | -15 | -21% | -8%
CCOc1ccc2[nH]c3c(NCCCOC)ncnc3c2c1 | 0% | ? | -54* | ? | -2%
CCOC(=O)c1cc2c(ccn2C)n1CC(=O)N1CCC(Cc2ccccc2)CC1 | 0% | 23µM* | -74* | 18µM* | -13%
COc1ccc(C(=O)COC(=O)CN2C(=O)C3C4CCC(C4)C3C2=O)cc1 (configuration not stated) | 16% | -22% | -12 | -25% | 1%
CCOC(=O)CN1C(=O)CSc2ccc(S(=O)(=O)N3CCCC3)cc21 | 24% | -13% | -52* | ? | 17%
SMILES | HT1080NT lethal | DT40 TDP1 CPT | IL-1B inflam inh | DT40 TDP1 no CPT | HT1080 IDH1KD tx
Cc1c(C(=O)N2CCCCC2)c(S(=O)(=O)N2CCc3ccccc32)c(C)n1C | 18% | -14% | 18 | 11% | 0%
Cc1cc(C)c2c(n1)sc1c(=O)n(CC(=O)c3ccccc3)cnc12 | -19% | ? | -25 | -24% | -11%
N#Cc1cccc(NC(=O)N2CC[C@@]3(CCCN(C(=O)c4cccc(F)c4)C3)C2)c1 | nt | -25% | nt | 21µM* | nt
Cc1ccc(NS(=O)(=O)c2cccc(C(=O)NC3CCN(Cc4ccccc4)CC3)c2)c(C)c1 | ? | 9.2µM* | ? | ? | ?
COc1ccc(-c2cc(C(=O)N3CCCCC3)c3ccccc3n2)cc1 | -7% | 16µM* | -26 | ? | -1%
C=C(C)Cn1c(C)cc(C)c(S(=O)(=O)c2cccc(C)c2)c1=O | 2% | -6% | -16 | -6% | -1%
CCn1c(CN2CCC(C)CC2)nc2cc(NC(=O)COc3ccc(Cl)c(C)c3)ccc21 | nt | 6.5µM* | nt | 5.2µM* | nt
NC(=O)C1CCN(C2=C(NS(=O)(=O)c3ccc(Br)cc3)C(=O)c3ccccc3C2=O)CC1 | ? | 23µM* | 41 | 18µM* | ?
COc1ccc(S(=O)(=O)Nc2ccc(S(=O)(=O)N3CCCCC3)cc2)cc1C | -1% | 0% | 10 | -11% | -2%
O=C(NC1CCS(=O)(=O)C1)c1ccccc1Cl (configuration not stated) | 7% | 11% | 17 | 8% | 6%
O=C(c1ccc(Cl)cc1)N1CCC2CC1c1cc(-c3ccccc3)ccc12 (configuration not stated) | -3% | 16µM* | -18 | -23% | -1%
Cc1cccc(OCC(=O)NC(=S)Nc2ccccc2N2CCOCC2)c1C | -2% | -21% | 1 | -6% | -3%
Nc1nc2ccc(Cl)cc2o1 | 9% | 9% | 7 | -7% | 11%
c1cc2c(cc1Nc1nc(-c3ccc4c(c3)OCO4)cs1)OCCO2 | 1% | ? | -15 | -26% | 4%
Cc1cc(C)c2c(=O)n3c(nc2c1)C(Cc1ccc(O)cc1)NC(=O)c1cccnc1-3 (configuration not stated) | -28% | ? | -14 | 18µM* | -23%
COc1cc(S(=O)(=O)N2CCN=C2c2ccccc2)ccc1F | ? | ? | 3 | 23µM* | ?
CC(=O)Nc1ccc(C)cc1-c1nc2ccccc2n(CC(=O)c2ccc(Cl)cc2)c1=O | nt | -8% | nt | -20% | nt
COc1ccc(CCN2C(=O)CCC2(C)c2nnnn2-c2c(C)cccc2C)cc1OC (configuration not stated) | 6% | -28% | 20 | -28% | -2%
COc1cc(C(=O)Nc2ccc(NC(=O)c3cccc(Cl)c3)nc2)cc(OC)c1OC | -6% | 26µM* | -4 | 8.2µM* | ?
COc1ccc2cc(C(C)C(=O)Nc3cccc(S(=O)(=O)N(C)C)c3)ccc2c1 (configuration not stated) | ? | ? | -17 | 23µM* | -22%
CCN(CC)S(=O)(=O)c1ccc(NC2CCN(Cc3ccccc3)CC2)nc1 | -2% | ? | -6 | ? | -2%
